Screening data: PubChem BioAssay, National Center for Advancing Translational Sciences (NCATS)
Sampled rows, rich in hits. Any-hit rate of the full collection: about 12%.
HP1b binding inh: HTS for Inhibitors of HP1-beta Chromodomain Interactions with Methylated Histone Tails; AlphaScreen HP1-beta / biotin-H3K9me3 peptide binding; Potency, µM (top dose mostly 114 µM), without a hit: top-dose activity change, negative = inhibition, usual class: inhibitors; 0.56% of 390,000 active; note: nearly all actives have a fitted effect of over 70% in size
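Compound inhibition of the preformed complex between 50 nM HP1-beta and 50 nM biotinylated H3K9me3 peptide was read by AlphaScreen. Buffer was PBS pH 7.4 with 0.01% Tween-20. Incubations ran 30 min at room temperature, with 10 ug/mL donor/acceptor beads.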
JMJD2A Tudor inh: qHTS Assay for Inhibitors of JMJD2A-Tudor Domain; Lysine-specific demethylase 4A (Homo sapiens), O75164; AlphaScreen JMJD2A-Tudor / H3K4me3 peptide binding; Potency, µM (top dose mostly 114 µM), without a hit: at the highest dose activity change, negative = inhibition, hits mostly inhibitors; 4.4% of 390,000 active; AID 504339, 2011; note: % is set by controls: 0 for no effect and ±100 for the full control effect; nearly all actives have a fitted effect of over 50% in size
Sfp inh: qHTS Assay for Inhibitors of Bacillus subtilis Sfp phosphopantetheinyl transferase (PPTase) | Biochemical Sfp PPTase activity, qHTS | AID 1490, 2009 | 3.5% of 310,000 active | Potency, µM, for the others: largest response in the series, negative = inhibition, most hits filed as inhibitors;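 note: the enzyme is Sfp with the accession as filed and its product quenches rhodamine fluorescence; 0% = enzyme reaction without inhibitor and -100% = no enzyme wells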
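Sfp 15 nM + cpd, 15 min RT; start w/ rhodamine-CoA 5 uM, BHQ-2-YbbR 12.5 uM (final); 50 mM Hepes pH 7.6, 10 mM MgCl2, 0.01% NP-40, 0.01% BSA; read 525/598 nm at 0 and 30 min.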
BAZ2B block: qHTS Assay for Inhibitors of BAZ2B; 4.4% of 360,000 active; Bromodomain adjacent to zinc finger domain protein 2B (Homo sapiens), Q9UIF8; AlphaScreen BAZ2B-H3K14Ac peptide displacement; Potency, µM (top dose mostly 114 µM), without a hit: top-dose activity change, negative = inhibition, actives largely listed as inhibitors; note: % is set by controls: 0 for no effect and ±100 for the full control effect; nearly all actives have a fitted effect of over 60% in size
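BAZ2B (50 nM) with biotin-H3(5-23)K14Ac peptide (50 nM) in PBS pH 7.4, 0.01% Tween-20, preformed 30 min, then compound 30 min at room temperature; top concentration 110uM. AlphaScreen streptavidin donor/nickel chelate acceptor beads (10 ug/mL final), 20 min dark, signal read.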
G9a inh: qHTS Assay for Inhibitors of Histone Lysine Methyltransferase G9a | Histone-lysine N-methyltransferase EHMT2 (Homo sapiens), Q96KQ7 | G9a H3K9 monomethylation, AlphaScreen, 2 h | Potency, µM (titrated, usually from 102 µM), for inactives: at the top dose activity, negative = inhibition, usual class: inhibitors | 8.8% of 350,000 active; note: % is set by controls: 0 for no effect and ±100 for the full control effect; nearly all actives have a fitted effect of over 75% in size
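G9a (20 nM) was preincubated 15 min with compound, then reacted 2 h at room temperature with 500 nM biotin-H3K9 peptide and 20 µM SAM. Monomethyl-H3K9 detected by AlphaScreen using anti-H3K9me1 antibody.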
TDP1 inh: qHTS Assay for Inhibitors of Tyrosyl-DNA Phosphodiesterase (TDP1) | Potency, µM (titrated, usually from 130 µM), without a hit: top-dose activity change, negative = inhibition, actives largely listed as inhibitors | 0.28% of 350,000 active | AID 485290, 2010 | Tyrosyl-DNA phosphodiesterase 1 (Homo sapiens), Q9NUW8 | recombinant TDP1, AlphaScreen DNA substrate cleavage; note: % is set by controls: 0 for no effect and ±100 for the full control effect; nearly all actives have a fitted effect of over 40% in size
Target sequence (Q9NUW8 whole entry, looked up): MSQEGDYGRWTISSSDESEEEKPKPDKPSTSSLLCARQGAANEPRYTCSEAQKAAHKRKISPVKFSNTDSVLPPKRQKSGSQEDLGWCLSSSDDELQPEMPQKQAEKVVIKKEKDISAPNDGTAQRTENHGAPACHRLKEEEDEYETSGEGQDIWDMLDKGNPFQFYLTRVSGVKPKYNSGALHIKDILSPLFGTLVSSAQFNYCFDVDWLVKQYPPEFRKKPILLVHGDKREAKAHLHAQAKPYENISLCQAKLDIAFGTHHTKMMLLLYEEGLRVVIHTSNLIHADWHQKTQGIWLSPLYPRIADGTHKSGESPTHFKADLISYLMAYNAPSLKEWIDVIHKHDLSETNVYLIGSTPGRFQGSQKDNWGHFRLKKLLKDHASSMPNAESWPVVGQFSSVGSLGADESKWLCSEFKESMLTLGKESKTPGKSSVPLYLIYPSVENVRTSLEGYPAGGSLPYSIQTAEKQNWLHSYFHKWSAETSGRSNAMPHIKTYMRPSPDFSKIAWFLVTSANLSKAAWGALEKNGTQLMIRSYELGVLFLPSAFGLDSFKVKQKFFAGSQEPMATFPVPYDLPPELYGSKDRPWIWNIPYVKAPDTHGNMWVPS
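Enzyme-compound mixtures sat 15 min at room temperature, followed by a 5 min reaction with 15 nM final substrate and 10 min with AlphaScreen beads. Recombinant human Tdp1 was used at 1 nM final.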
* marks the source's active call; other numbers are inactive results; u = inconclusive; x = no result given; [ ] = remark or other dose. Calls come from the whole dose curve; as a rule, active = well fitted curve in the direction sought with a large enough effect; inconclusive = small, poorly fitted or top-dose-only effect, or another doubt; inactive = no such curve, though single readings can be large; an effect the other way counts as inactive or inconclusive. Potency is the fitted concentration of half-maximal effect.

SMILES | HP1b binding inh | JMJD2A Tudor inh | Sfp inh | BAZ2B block | G9a inh | TDP1 inh
CC(=O)OC1CC2C(C)(C)CCC(=O)[C@@]2(C)C2CC[C@@]3(C)C(c4ccoc4)OC(=O)C4OC43[C@]12C (some centres undefined) | x | x | 10% | x | -35%[2.33 µM] | 9%
COCCNc1oc(-c2ccc(Cl)cc2)nc1C#N | -27% | -23% | 2% | u | -20%[12.7 µM] | 2%
CC(C)OC(=O)[C@@H]1CC[C@H](C)[C@@H](CCC[C@@H]2CC=C[C@H](CC#N)O2)O1 | x | x | -1% | x | x | 1%
O=S(=O)(Nc1nc2ccccc2nc1Cl)c1ccccc1C(F)(F)F | 15% | -12% | 3% | -8% | 71µM* | 8%
CCCCOc1ccc(CN2CCCCC2)cc1 | 30% | -6% | -14% | -4% | -33%[59 µM] | 0%
COc1ccc(CCC(=O)Nc2cc(Cl)ccc2N2CCN(C)CC2)cc1 | 6% | -17% | 4% | 0% | -16% | 3%
Cc1ccc(CNC(=O)c2cc(S(=O)(=O)N3CCCCC3)cn2C)cc1 | -4%[57 µM] | -23% | x | -6% | -19%[59 µM] | 8%
CN(C(=O)CSc1nnc2ccccn12)c1c(N)n(Cc2ccccc2)c(=O)[nH]c1=O | u | -14% | -17% | -1% | 35µM* | -1%
Cc1ccccc1CC1(CO)CCCN(Cc2nc(-c3cccs3)oc2C)C1 (centres undefined) | -11% | u | -5% | -34% | -37% | 8%
COCCN(CCOC)C(=O)C12CCC(C)(C(=O)C1)C2(C)C (centres undefined) | 10% | -10% | 12% | -5% | 50µM* | 2%
Cc1ccccc1-c1noc(-c2ccc(N3CCCCC3)c([N+](=O)[O-])c2)n1 | 41% | -14% | x | u | 10%[59 µM] | 6%
O=C(COC(=O)c1ccc(Br)o1)Nc1cccc(S(=O)(=O)N2CCOCC2)c1 | 15% | -14% | x | x | x | 1%
CN(C(=O)CC1C(=O)NCCN1Cc1c(F)cccc1Cl)C1CCOCC1 (centres undefined) | 85% | -4% | 4% | 0% | 45µM* | 3%
Cc1ccc(C(=O)N/N=C/c2cn(Cc3ccccc3)c3ccccc23)cn1 | 15% | u | -12% | -30% | x | 7%
O=C(O)c1ccc(S(=O)(=O)N2CCCC2)cc1 | 49% | 4% | 4% | -7% | -2% | x
CC1=Nn2c(nnc2-c2ccco2)SC1 | 19% | -14% | 56µM* | -29% | 8%[0.501 µM] | 2%
CCOC(=O)c1c(O)c(Cl)c(C)[nH]c1=O | 5% | 79µM* | 19% | x | -10% | 1%
COC(=O)c1ccc2nc(C)cc(Nc3ccc(N(C)C)cc3)c2c1 | -5% | u | -6% | 40µM* | 50µM* | 11%
Cc1cc(Br)ccc1NC(=O)CN(C)C(=O)c1cc(S(=O)(=O)N(C)C)ccc1N1CCCC1 | 13% | -25% | 3% | -37% | x | 2%
COc1cc(C(=O)NCC(=O)OCC(=O)Nc2nnc(-c3ccccc3)o2)cc(OC)c1OC | 12% | 22µM* | x | u | -4%[59 µM] | x
CN(CCc1cn[nH]c1)Cc1nc(Cc2ccccc2F)no1 | 38% | 3% | 1% | -4% | x | x
COc1ccc(N(Cc2ccccc2)C(=O)c2nc(S(C)(=O)=O)ncc2Cl)cc1 | 40% | -14% | x | -11% | 11µM* | 0%
Cc1cccc(Nc2nc(N)nc(CCl)n2)c1 | 42% | -3% | -2% | 8% | u | 1%
Cc1c(Cl)cccc1NC(=O)CSc1nccn1C | 13% | -13% | 8% | -10% | 3% | 4%
CCCC(=O)NCCc1nc2ccccc2n1Cc1c(F)cccc1Cl | 27% | -9% | x | -3% | 6%[59 µM] | 6%
SMILES | HP1b binding inh | JMJD2A Tudor inh | Sfp inh | BAZ2B block | G9a inh | TDP1 inh
O=C(Nc1ccc(O)cc1)/C(=C/c1ccco1)NC(=O)c1ccccc1 | 27% | 4% | 2% | u | 0%[12.7 µM] | x
CCN(CC)C(=O)c1[nH]cnc1C(=O)NCC(=O)OCc1ccccc1 | 54% | -17% | 5% | -3% | 79µM* | x
COc1cc2c(cc1OC)C1=NC(=O)CN1C(SCc1ccc(C)cc1)=N2 | 14% | -13%[57.1 µM] | -7% | 79µM* | u | 12%
Cc1ccc2nc(N(CCCN(C)C)C(=O)c3cc(-c4cccs4)nc4ccccc34)sc2c1 | u | 14µM* | 79µM* | 25µM* | 40µM* | 8%[56.1 µM]
Cc1ccc(SCC(=O)Nc2ccc(S(=O)(=O)Nc3nccs3)cc2)cc1 | -5% | -27% | 5% | u | 13µM* | 5%
Cc1ccc(C(=O)CSc2nc3cc(C(=O)NC4CCCC4)ccc3c(=O)n2CC2CCCO2)c(C)c1 (centres undefined) | 12% | 5% | x | -1% | 6%[59 µM] | -3%
CCN(CC)CCCNCC(=O)Nc1ccc(OC)c(Cl)c1 | x | x | 7% | 50µM* | 8.9µM* | -3%
CC(C)(C)OC(=O)N1Cc2ccccc2C[C@H]1C(=O)O | 2% | -4%[11.4 µM] | 10% | u | 56µM* | 1%
CN1CCN(Cc2nc(N)nc(Nc3ccc4c(c3)OCCO4)n2)CC1 | 14% | u | 3% | 50µM* | -29% | 2%
CC(C)NC(=O)c1onc(CSc2ccc(F)c(F)c2)c1C(=O)O | 22% | 79µM* | 79µM* | u | 51%[0.501 µM] | 9%
CC(c1n[nH]c(=S)n1-c1ccc(Cl)cc1)N(C)C (centres undefined) | -19% | 7.9µM* | -26% | -11% | 8.9µM* | 1%
COc1ccccc1C(=O)COC(=O)Cn1c(C)csc1=O | 13% | -2% | x | -24% | -25% | -5%
CC(=O)C1=C(O)C(=O)N(Cc2ccco2)C1c1ccccc1 (centres undefined) | 8% | u | 56µM* | u | 50µM* | 2%
O=C(CCl)c1ccc2[nH]c(=O)oc2c1 | 47% | -23% | -15% | u | 45µM* | 0%
O=C(NCC1CC1)Nc1cccs1 | 31% | -12% | 45µM* | -18% | u | x
Cc1oc(-c2ccc(Cl)cc2)nc1CS(=O)CC(=O)NCc1ccccc1 (centres undefined) | 49% | 2% | 5% | 0% | -12% | 4%
CCc1nnc(NC(=O)c2nc(S(=O)(=O)Cc3ccccc3)ncc2Cl)s1 | 18%[57 µM] | 7.9µM* | u | u | 28µM* | 3%
O=C(Nc1ccc(N2CCOCC2)c(Cl)c1)c1ncn[nH]1 | 28% | 56µM* | -11% | 18µM* | -11%[59 µM] | 3%
O=C(CCS(=O)(=O)c1ccccc1)OCc1ccc([N+](=O)[O-])cc1 | 33% | -9% | 19% | -7% | x | 3%
